# About 79,000 compounds went through this panel and 15% of them were active in at least one assay; those are over-represented in the sample as a whole. Values without a mark were called inactive. Activity calls are given as the source filed them. No stated cut-off is given here; in the data, active means growth inhibition above about 70%; inactive means the rest.
# What was measured:
# [1] = NCI Yeast Anticancer Drug Screen. Data for the rad52 strain (AID 147);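 further: 0% = growth of vehicle-treated control cultures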; conditions: S. cerevisiae rad52 mutant growth inhibition, active compounds read high
# Procedure, shortened: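 DNA repair-defective yeast; compound exposure; growth scored against vehicle controls.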
# [2] = NCI Yeast Anticancer Drug Screen. Data for the wt1 strain (AID 149);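 further: 0% = growth of vehicle-treated wt1 cultures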; conditions: S. cerevisiae wt1 strain (SPY 50644) growth inhibition, active compounds read high
# Procedure, shortened: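 wt1 yeast, compound-treated; % growth inhibition vs vehicle control.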
# [3] = NCI Yeast Anticancer Drug Screen. Data for the rad50EPP+ strain (AID 151);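 further: 0% = growth of vehicle-treated control cultures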; conditions: S. cerevisiae rad50 mutant strain, active compounds read high
# Procedure, shortened: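 rad50EPP+ yeast treated with test compounds. Readout: growth vs vehicle control.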
# [4] = NCI Yeast Anticancer Drug Screen. Data for the mgt1 strain (AID 153); conditions: S. cerevisiae mgt1 mutant growth inhibition, active compounds read high
# Procedure, shortened: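 Growth inhibition relative to vehicle controls was scored for the mgt1 yeast strain after compound exposure.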
# [5] = NCI Yeast Anticancer Drug Screen. Data for the rad50 strain (AID 155);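 further: 0% = growth of vehicle-only cultures of the same strain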; conditions: S. cerevisiae rad50 strain growth inhibition, active compounds read high
# Procedure, shortened: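 Genetically altered yeast (DNA repair pathway); compound treatment; growth inhibition vs vehicle ctrl.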
# [6] = NCI Yeast Anticancer Drug Screen. Data for the mec2-1 strain (AID 157); conditions: S. cerevisiae mec2-1 strain, active compounds read high
# Procedure, shortened: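 Growth inhibition is read against vehicle-treated controls after compound exposure of the mec2-1 yeast strain, which is defective in DNA damage repair or cell cycle control.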
# [7] = NCI Yeast Anticancer Drug Screen. Data for the rad14 strain (AID 159);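 further: 0% = growth of vehicle-treated control cultures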; conditions: S. cerevisiae rad14 strain growth inhibition, active compounds read high
# Procedure, shortened: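 Test compounds were applied to a repair-deficient yeast strain. Its growth was then compared with that of cultures given vehicle alone, and inhibition was expressed relative to those controls.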
# [8] = NCI Yeast Anticancer Drug Screen. Data for the sgs1 mgt1 strain (AID 161);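 further: 0% = growth of cultures given vehicle only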; conditions: S. cerevisiae sgs1 mgt1 strain, active compounds read high
# Procedure, shortened: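 Growth of a repair-deficient yeast mutant was monitored after compound treatment and expressed as inhibition relative to vehicle-treated cultures.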
# [9] = NCI Yeast Anticancer Drug Screen. Data for the CLN2oe strain (AID 163);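 further: 0% = growth of vehicle-only control cultures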; conditions: S. cerevisiae CLN2oe strain, active compounds read high
# Procedure, shortened: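 Compound-treated yeast; growth vs vehicle ctrl = % inhibition. Genetically altered strain (cell-cycle control).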
# [10] = NCI Yeast Anticancer Drug Screen. Data for the cln2 rad14 strain (AID 165);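 further: 0% = growth equal to vehicle treated cultures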; conditions: S. cerevisiae cln2 rad14 strain, active compounds read high
# Procedure, shortened: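 Growth inhibition, relative to vehicle-treated controls, is the read-out. The test organism is a yeast strain with defined genetic alterations, cln2 rad14.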
# [11] = NCI Yeast Anticancer Drug Screen. Data for the bub3 strain (AID 167); conditions: S. cerevisiae bub3 mutant strain, active compounds read high
# Procedure, shortened: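 Yeast carrying a defined mutation is treated with each compound, and growth is compared with that of vehicle-exposed cells to give inhibition.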
# [12] = NCI Yeast Anticancer Drug Screen. Data for the wt2 strain (AID 169);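 further: 0% = growth of vehicle-treated yeast cultures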; conditions: S. cerevisiae wt2 strain growth inhibition, active compounds read high
# Procedure, shortened: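 Compound exposure of yeast; growth compared with vehicle controls; inhibition reported.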
# [13] = NCI Yeast Anticancer Drug Screen. Data for the mlh1 strain (AID 171);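 further: 0% = growth of vehicle-treated control cultures of the same strain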; conditions: S. cerevisiae mlh1 strain growth inhibition, active compounds read high
# Procedure, shortened: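 Compounds are applied to a genetically altered yeast strain, and its growth is compared with that of vehicle-treated cultures to give percent inhibition.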
# [14] = NCI Yeast Anticancer Drug Screen. Data for the sgs1 strain (AID 173);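 further: 0% = growth of vehicle-only control cultures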; conditions: S. cerevisiae sgs1 mutant, active compounds read high
# Procedure, shortened: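 Compounds applied to genetically altered yeast; growth compared with vehicle-treated cultures to give % inhibition.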
# [15] = NCI Yeast Anticancer Drug Screen. Data for the mlh1 rad18 strain (AID 175); conditions: S. cerevisiae mlh1 rad18 strain growth inhibition, active compounds read high
# Procedure, shortened: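 Cells of a genetically altered yeast strain, deficient in DNA damage repair, were treated with compound. Their growth was then compared with that of vehicle-treated cultures to give inhibition.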
# [16] = NCI Yeast Anticancer Drug Screen. Data for the rad18 strain (AID 177); conditions: S. cerevisiae rad18 mutant growth inhibition, active compounds read high
# Procedure, shortened: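 Compounds are applied to a repair-deficient yeast strain, and growth is compared with that of vehicle-treated cultures to give percent inhibition.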
# [17] = at 5.0 µM (retest, dose inferred, filed as 0.5)
# [18] = at 50.0 µM (retest, dose inferred, filed as 5.0)
smiles,measurement,setting,value
CCNc1nnc(CSc2nc(-c3ccccc3)c(-c3ccccc3)[nH]2)s1,growth inhibition,[1]; at 1.2 µM,-6%
same,growth inhibition,[1]; at 3.7 µM,14%
same,growth inhibition,[1]; at 11.0 µM,-1%
same,growth inhibition,[1]; at 33.0 µM,86% (active)
same,growth inhibition,[1]; at 100.0 µM,80% (active)
same,growth inhibition,[2]; at 1.2 µM,-4%
same,growth inhibition,[2]; at 3.7 µM,-9%
same,growth inhibition,[2]; at 11.0 µM,-19%
same,growth inhibition,[2]; at 33.0 µM,81% (active)
same,growth inhibition,[2]; at 100.0 µM,77% (active)
same,growth inhibition,[3]; at 1.2 µM,9%
same,growth inhibition,[3]; at 3.7 µM,13%
same,growth inhibition,[3]; at 11.0 µM,12%
same,growth inhibition,[3]; at 33.0 µM,4%
same,growth inhibition,[3]; at 100.0 µM,5%
same,growth inhibition,[4]; at 1.2 µM,-9%
same,growth inhibition,[4]; at 3.7 µM,-11%
same,growth inhibition,[4]; at 11.0 µM,-18%
same,growth inhibition,[4]; at 33.0 µM,87% (active)
same,growth inhibition,[4]; at 100.0 µM,73% (active)
same,growth inhibition,[5]; at 1.2 µM,-3%
same,growth inhibition,[5]; at 3.7 µM,-15%
same,growth inhibition,[5]; [17],7%
same,growth inhibition,[5]; at 11.0 µM,-13%
same,growth inhibition,[5]; at 33.0 µM,77% (active)
same,growth inhibition,[5]; [18],94% (active)
same,growth inhibition,[5]; at 50.0 µM,79.3% (active)
same,growth inhibition,[5]; at 100.0 µM,76% (active)
same,growth inhibition,[6]; at 1.2 µM,8%
same,growth inhibition,[6]; at 3.7 µM,0%
same,growth inhibition,[6]; [17],-8%
same,growth inhibition,[6]; at 11.0 µM,-8%
same,growth inhibition,[6]; at 33.0 µM,73% (active)
same,growth inhibition,[6]; [18],93% (active)
same,growth inhibition,[6]; at 50.0 µM,66%
same,growth inhibition,[6]; at 100.0 µM,77% (active)
same,growth inhibition,[7]; at 1.2 µM,-10%
same,growth inhibition,[7]; at 3.7 µM,-4%
same,growth inhibition,[7]; at 11.0 µM,-51%
same,growth inhibition,[7]; at 33.0 µM,58%
same,growth inhibition,[7]; at 100.0 µM,55%
same,growth inhibition,[8]; [17],7%
same,growth inhibition,[8]; [18],97% (active)
same,growth inhibition,[8]; at 50.0 µM,64.8%
same,growth inhibition,[9]; at 1.2 µM,5%
same,growth inhibition,[9]; at 3.7 µM,-7%
same,growth inhibition,[9]; at 11.0 µM,5%
same,growth inhibition,[9]; at 33.0 µM,85% (active)
same,growth inhibition,[9]; at 100.0 µM,76% (active)
same,growth inhibition,[10]; [17],4%
same,growth inhibition,[10]; [18],97% (active)
same,growth inhibition,[10]; at 50.0 µM,75% (active)
same,growth inhibition,[11]; at 1.2 µM,-10%
same,growth inhibition,[11]; at 3.7 µM,-29%
same,growth inhibition,[11]; [17],36%
same,growth inhibition,[11]; at 11.0 µM,-23%
same,growth inhibition,[11]; at 33.0 µM,87% (active)
same,growth inhibition,[11]; [18],97% (active)
same,growth inhibition,[11]; at 50.0 µM,85.2% (active)
same,growth inhibition,[11]; at 100.0 µM,82% (active)
same,growth inhibition,[12]; at 1.2 µM,-3%
same,growth inhibition,[12]; at 3.7 µM,-9%
same,growth inhibition,[12]; at 11.0 µM,-37%
same,growth inhibition,[12]; at 33.0 µM,92% (active)
same,growth inhibition,[12]; at 100.0 µM,83% (active)
same,growth inhibition,[13]; at 1.2 µM,3%
same,growth inhibition,[13]; at 3.7 µM,5%
same,growth inhibition,[13]; at 11.0 µM,0%
same,growth inhibition,[13]; at 33.0 µM,81% (active)
same,growth inhibition,[13]; at 100.0 µM,66%
same,growth inhibition,[14]; at 1.2 µM,23%
same,growth inhibition,[14]; at 3.7 µM,18%
same,growth inhibition,[14]; at 11.0 µM,18%
same,growth inhibition,[14]; at 33.0 µM,71% (active)
same,growth inhibition,[14]; at 100.0 µM,80% (active)
same,growth inhibition,[15]; [17],-1%
same,growth inhibition,[15]; [18],93% (active)
same,growth inhibition,[15]; at 50.0 µM,86.3% (active)
same,growth inhibition,[16]; at 1.2 µM,12%
same,growth inhibition,[16]; at 3.7 µM,16%
same,growth inhibition,[16]; at 11.0 µM,13%
same,growth inhibition,[16]; at 33.0 µM,89% (active)
same,growth inhibition,[16]; at 100.0 µM,79% (active)
CC(C)/C(Cl)=N\OC(=O)Nc1cccc(Cl)c1,growth inhibition,[1]; at 1.2 µM,-4%
same,growth inhibition,[1]; at 3.7 µM,-7%
same,growth inhibition,[1]; at 11.0 µM,-4%
same,growth inhibition,[1]; at 33.0 µM,-3%
same,growth inhibition,[1]; at 100.0 µM,-2%
same,growth inhibition,[2]; at 1.2 µM,-2%
same,growth inhibition,[2]; at 3.7 µM,0%
same,growth inhibition,[2]; at 11.0 µM,-1%
same,growth inhibition,[2]; at 33.0 µM,-2%
same,growth inhibition,[2]; at 100.0 µM,1%
same,growth inhibition,[3]; at 1.2 µM,-2%
same,growth inhibition,[3]; at 3.7 µM,-2%
same,growth inhibition,[3]; at 11.0 µM,1%
same,growth inhibition,[3]; at 33.0 µM,2%
same,growth inhibition,[3]; at 100.0 µM,0%
same,growth inhibition,[4]; at 1.2 µM,-1%
same,growth inhibition,[4]; at 3.7 µM,-3%
same,growth inhibition,[4]; at 11.0 µM,12%
same,growth inhibition,[4]; at 33.0 µM,-26%
same,growth inhibition,[4]; at 100.0 µM,0%
same,growth inhibition,[5]; at 1.2 µM,-2%
same,growth inhibition,[5]; at 3.7 µM,-5%
same,growth inhibition,[5]; [17],8%
same,growth inhibition,[5]; at 11.0 µM,-26%
same,growth inhibition,[5]; at 33.0 µM,-1%
same,growth inhibition,[5]; [18],47%
same,growth inhibition,[5]; at 50.0 µM,69.5%
same,growth inhibition,[5]; at 100.0 µM,3%
same,growth inhibition,[6]; at 1.2 µM,0%
same,growth inhibition,[6]; at 3.7 µM,0%
same,growth inhibition,[6]; [17],-17%
same,growth inhibition,[6]; at 11.0 µM,2%
same,growth inhibition,[6]; at 33.0 µM,2%
same,growth inhibition,[6]; [18],30%
same,growth inhibition,[6]; at 50.0 µM,87.8% (active)
same,growth inhibition,[6]; at 100.0 µM,1%
same,growth inhibition,[7]; at 1.2 µM,0%
same,growth inhibition,[7]; at 3.7 µM,2%
same,growth inhibition,[7]; at 11.0 µM,0%
same,growth inhibition,[7]; at 33.0 µM,4%
same,growth inhibition,[7]; at 100.0 µM,6%
same,growth inhibition,[8]; [17],-17%
same,growth inhibition,[8]; [18],83% (active)
same,growth inhibition,[8]; at 50.0 µM,85.2% (active)
same,growth inhibition,[9]; at 1.2 µM,-4%
same,growth inhibition,[9]; at 3.7 µM,-3%
same,growth inhibition,[9]; at 11.0 µM,-6%
same,growth inhibition,[9]; at 33.0 µM,-3%
same,growth inhibition,[9]; at 100.0 µM,10%
same,growth inhibition,[10]; [17],-3%
same,growth inhibition,[10]; [18],19%
same,growth inhibition,[10]; at 50.0 µM,72.3% (active)
same,growth inhibition,[11]; at 1.2 µM,1%
same,growth inhibition,[11]; at 3.7 µM,4%
same,growth inhibition,[11]; [17],-29%
same,growth inhibition,[11]; at 11.0 µM,10%
same,growth inhibition,[11]; at 33.0 µM,12%
same,growth inhibition,[11]; [18],88% (active)
same,growth inhibition,[11]; at 50.0 µM,82.3% (active)
same,growth inhibition,[11]; at 100.0 µM,10%
same,growth inhibition,[12]; at 1.2 µM,-2%
same,growth inhibition,[12]; at 3.7 µM,-3%
same,growth inhibition,[12]; at 11.0 µM,-2%
same,growth inhibition,[12]; at 33.0 µM,-4%
same,growth inhibition,[12]; at 100.0 µM,0%
same,growth inhibition,[13]; at 1.2 µM,-1%
same,growth inhibition,[13]; at 3.7 µM,-7%
same,growth inhibition,[13]; at 11.0 µM,0%
same,growth inhibition,[13]; at 33.0 µM,0%
same,growth inhibition,[13]; at 100.0 µM,-2%
same,growth inhibition,[14]; at 1.2 µM,0%
same,growth inhibition,[14]; at 3.7 µM,1%
same,growth inhibition,[14]; at 11.0 µM,2%
same,growth inhibition,[14]; at 33.0 µM,1%
same,growth inhibition,[14]; at 100.0 µM,2%
same,growth inhibition,[15]; [17],-12%
same,growth inhibition,[15]; [18],22%
same,growth inhibition,[15]; at 50.0 µM,77.5% (active)
same,growth inhibition,[16]; at 1.2 µM,-7%
same,growth inhibition,[16]; at 3.7 µM,-8%
same,growth inhibition,[16]; at 11.0 µM,-10%
same,growth inhibition,[16]; at 33.0 µM,-24%
same,growth inhibition,[16]; at 100.0 µM,-1%

# From PubChem BioAssay (NCI)
